Screening data (PubChem BioAssay)
Bst PK mod: alters activity of Bacillus stearothermophilus pyruvate kinase. actives 1.2% (n = 51,000). Potency, µM. purified pyruvate kinase, luminescence ATP production; ribose 5-phosphate activator present at AC10; in the data active means potency below about 11 µM; inconclusive means mostly about 12 µM to 25 µM;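 the screen sought inhibitors and activators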;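 further: scaled between full activation by ribose 5 phosphate and full inhibition by luteolin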
GBA activity: human lysosomal glucosylceramidase modulation; actives 1.1% (n = 48,000); Potency, µM; P04062; purified enzyme, resorufin glucoside fluorescence (screen aimed at inhibitors), 20 min; AID 360; in the data active means potency below about 15 µM; inconclusive means mostly about 16 µM to 33 µM;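 further: the screen sought inhibitors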
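Wild-type enzyme at 0.2 nM final in 50mM citric acid/KH2PO4, 10mM sodium taurocholate, 0.01% tween-20, pH 5.9, with resorufin beta-D-glucopyranoside at 30 uM final. Compounds titrated, 20 min at RT, red fluorescence read; AC50 from titration.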
FLuc inh: blocks Photinus pyralis firefly luciferase activity; AID 411; purified firefly luciferase, luminescence, 8 min; Potency, µM (highest dose often 57.1 µM), for the others: top-dose activity change, negative = inhibition, hits mostly inhibitors; P08659; actives 2.2% (n = 72,000); further: on the % scale 0 is the no-effect control and ±100 the full control effect; nearly all actives have a fitted effect of over 40% in size
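Firefly luciferase (PKLight detection mix) with 10 uM ATP in pH 7.2 imidazole buffer (KCl, MgCl2, Tween 20, BSA). Compounds tested across a concentration series (qHTS). Luminescence read after 8 min at ambient temperature.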
TSHR ag: agonists of human thyroid stimulating hormone receptor; P16473; HEK293-CNG-TSHR cells (CNG channel as cAMP sensor), membrane potential dye, cAMP; Potency, µM (doses to about 57.1 µM), for inactives: at the highest dose activation, actives largely listed as activators; actives 0.48% (n = 73,000); AID 926; active means well fitted activation curve with a large enough effect in the main read-out, with a control signal flat, not every such curve was filed as active; inconclusive means small, poorly fitted or top-dose-only effect, or a change in a side signal; inactive means no such curve, though single readings can be large or run the other way; % of control where 0% means no effect;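 further: the control signal comes from parental cells without the receptor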
Target sequence (P16473 whole entry, looked up): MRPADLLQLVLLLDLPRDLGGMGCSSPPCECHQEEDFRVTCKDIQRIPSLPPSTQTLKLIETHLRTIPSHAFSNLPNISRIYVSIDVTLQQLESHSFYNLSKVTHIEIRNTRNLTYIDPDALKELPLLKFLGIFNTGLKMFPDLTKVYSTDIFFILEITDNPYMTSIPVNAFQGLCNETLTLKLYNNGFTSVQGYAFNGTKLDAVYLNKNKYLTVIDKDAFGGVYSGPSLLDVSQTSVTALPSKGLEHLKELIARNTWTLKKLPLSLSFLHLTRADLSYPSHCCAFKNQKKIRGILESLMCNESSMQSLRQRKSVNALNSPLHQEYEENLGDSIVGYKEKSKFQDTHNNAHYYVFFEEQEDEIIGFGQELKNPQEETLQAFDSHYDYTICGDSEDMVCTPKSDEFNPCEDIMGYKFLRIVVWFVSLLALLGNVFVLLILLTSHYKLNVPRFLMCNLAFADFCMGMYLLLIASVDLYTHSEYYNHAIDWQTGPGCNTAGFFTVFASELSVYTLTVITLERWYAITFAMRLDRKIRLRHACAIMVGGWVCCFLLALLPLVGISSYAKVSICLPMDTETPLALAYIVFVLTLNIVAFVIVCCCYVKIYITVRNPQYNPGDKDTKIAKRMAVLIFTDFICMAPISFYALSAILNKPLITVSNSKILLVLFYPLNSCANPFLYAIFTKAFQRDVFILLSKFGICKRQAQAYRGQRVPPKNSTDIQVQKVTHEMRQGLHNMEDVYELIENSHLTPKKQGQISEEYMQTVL
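HEK 293 cells stably expressing TSHR and a cAMP-gated CNG channel; parental CNG-only cells as counterscreen. Cells preloaded 60 min with membrane potential dye plus 100 uM RO 20-1724, then compound 30 min; fluorescence read at 590 nm.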
HEK293 cAMP cs: parental HEK293 cAMP activation (counter-screen); parental HEK293 CNG cAMP sensor, membrane potential fluorescence; Potency, µM (titrated, usually from 57.1 µM), inactives show top-dose activation, hits mostly activators; actives 2.5% (n = 73,000); AID 938; further: % of control where 0% means no effect; nearly all actives have a fitted effect of over 55% in size
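Parental HEK 293 cells stably expressing a modified CNG channel (no TSHR) report cAMP rise as membrane depolarization. Membrane potential dye with 100 uM RO 20-1724 was loaded for 60 min at room temperature, then compound added for 30 min; fluorescence read at 590 nm.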
An asterisk follows results filed as active; i = inactive; u = inconclusive; x = no result shown; [ ] = another dose, or the depositor's remark. Only some compounds are listed: those with a hit (about 5.8% of all), similar ones and a draw of the others. Unless noted, the call rests on the fitted dose curve; in most records, active means well fitted curve in the direction sought with a large enough effect; inconclusive means small, poorly fitted or top-dose-only effect, or another doubt; inactive means no such curve, though single readings can be large; an effect the other way counts as inactive or inconclusive. Potency means the concentration at half of the fitted maximal effect.

SMILES	Bst PK mod	GBA activity	FLuc inh	TSHR ag	HEK293 cAMP cs
COc1ccc(CNc2ncncc2-c2ccc3c(c2)OCO3)c(OC)c1	x	x	-13%[2.29 µM]	u	u
C[C@@]12CCC(=O)C=C1CC[C@H]1[C@@H]2[C@@H](O)C[C@]2(C)[C@@H]1CC[C@@]2(O)C(=O)CO	x	x	3%[11.4 µM]	1%[11.4 µM]	-3%[11.4 µM]
Nc1nc(N)c2nc(CNc3ccc(C(=O)N[C@H](CCC(=O)O)C(=O)O)cc3)cnc2n1	x	x	0%	1%	13%
Cc1ccc(C(=O)CSc2nnc(-c3ccco3)n2Cc2ccccc2)cc1	>57	>77	-5%	u	13µM*
Cc1cc(C(=O)N[C@H](c2ccccc2)[C@@]2(C)C[C@@H]2[C@@H](C)C(=O)Nc2ccc3ccccc3c2)no1	x	x	x	u	1.6µM*
COc1cc(-c2nnc(SCC(=O)c3cc(C)n(CC4CCCO4)c3C)o2)cc(OC)c1OC (stereo not given)	>57	13*	-8%	18%	5%
Cc1noc(C)c1-c1cncnc1N1CCN(C)CC1	x	x	1%[2.29 µM]	2%	1%
CCNc1ncc2nc(-c3cn(C)c4ccccc34)c(=O)n(-c3ccccc3)c2n1	x	x	0%[11.4 µM]	-1%	-5%
COc1ccccc1CNc1ncnc2ccc(-c3cccc(C#N)c3)cc12	x	x	-3%[2.29 µM]	u	u
COc1ccc(COC(=O)N/N=C2/C[C@@H](O)[C@@H](O)[C@@H]3[C@H]4C(=O)N(c5ccc(F)cc5F)C(=O)[C@@H]4CC[C@H]23)cc1	x	x	-1%[11.4 µM]	-6%[11.4 µM]	4%[11.4 µM]
N#CCCn1c(=O)c(-c2ccc(F)cc2)nc2cnc(N3CCNCC3)nc21	x	x	2%[11.4 µM]	1%	5%
CCOC(=O)C1CCN(c2nc(-c3ccccc3)nc3c2oc2ccccc23)CC1	i	7.4*	1%	x	20%
Cc1ccc(-n2cc3c(=O)n(C)c(=O)n(C)c3c2)cc1C	10*	>77	-16%	-1%	-1%
O=C(CCCn1c(=S)[nH]c2cc3c(cc2c1=O)OCO3)N1CCN(c2ccccc2F)CC1	>57	x	2%	21%	18%
CCCCN(C(=O)NC(=O)Nc1nc2ccc(OC)cc2s1)S(C)(=O)=O	i	>77	20µM*	-3%[11.4 µM]	-6%
CCc1c(C(=O)Nc2ccc(OC)c(Cl)c2)[nH]c(C)c1C(C)=O	3.1*	>77	-2%	9%	-8%
COc1ncc2nc(-c3ccc(F)cc3)c(=O)n(C3CC3)c2n1	x	x	1%[11.4 µM]	u	u
O=C(O)CCC(=O)c1ccc2c(c1)OCCO2	x	x	-6%	u	20µM*
Cc1cccc(NC(=O)c2cc3ccccc3o2)c1	u	>77	13µM*	u	25µM*
O=C(Nc1ccc2sccc2c1)c1ccc(Cl)s1	x	x	1.6µM*	11%	2%
COc1cccc(C(=O)Nc2ccc(NC(=O)C3CC3)cn2)c1	x	>77	7.9µM*	-4%	-3%
CCCC(=O)N1CCN(c2ccc(NC(=O)c3cc4ccccc4o3)cc2)CC1	>57	>77	-2%	-12%	-12%
O=c1c2c(nc3c(-c4ccc(Cl)cc4)c[nH]n13)CCCC2	3.2*	6.5*	2%	-6%	15%
C#CCCCO/N=C1/C[C@@H](O)[C@@H](O)[C@@H]2[C@@H]3C(=O)N(C4CCCCC4)C(=O)[C@H]3CC[C@H]12	x	x	0%[11.4 µM]	-3%[11.4 µM]	14%[11.4 µM]
Cc1cc(C(=O)CSc2nnnn2-c2ccc(Cl)cc2)c(C)n1CC1CCCO1 (stereo not given)	>57	>77	0%	u	u
SMILES	Bst PK mod	GBA activity	FLuc inh	TSHR ag	HEK293 cAMP cs
CCCC/C=C/C(NC(=O)CCc1ccccc1)c1ccccc1 (stereo not given)	x	x	x	u	10µM*
CC1c2[nH]c3ccccc3c2CCN1C(=O)Nc1ccccc1 (stereo not given)	>57	>77	2%	-10%	-12%
CCOC(=O)C1=C(N)OC2=C(C(=O)CC(C)(C)C2)C1c1ccco1 (stereo not given)	>57	>77	-7%	u	25µM*
COC(=O)c1ccc(C(NC(=O)OCc2ccccc2)/C(=C/[C@@H](C)C(=O)NCc2nc3ccccc3n2C)c2cccnc2)cc1 (stereo not given in full)	x	x	x	x	13%
COc1ccc(OC)c(Nc2cc(C)nc3ccccc23)c1	>57	>77	1%	u	u
Cc1cc(C)n2cc(CSCc3ccco3)nc2n1	>57	>77	-3%	4%	16%
CCOC(=O)c1ccc(NC(=O)c2cc3ccccc3o2)cc1	x	x	u	u	25µM*
CCOC(=O)c1cnc2c(C)cccc2c1NCc1ccco1	x	x	0%	u	25µM*
CCOC(=O)CSC1=C(C#N)C(c2ccccc2)C(C(C)=O)=C(C)N1 (stereo not given)	>57	>77	-2%	-7%	20%
COc1ccc2c(c1)c(C(=O)N1CCN(C)CC1)c(C)n2-c1ccccc1	>57	12*	2%	23%	31%
Cc1ccc(S(=O)(=O)N2CCN(C(=O)N(C)C)CC2)cc1C	u	>77	-1%	x	23%
COc1ccc(CCCO[C@@H](Cn2ccnc2)c2ccc(OC)cc2)cc1	x	x	2%	u	32µM*
COc1ccc(N2CCN(C(=O)CSc3nnc(C)c(=O)[nH]3)CC2)cc1	>57	>77	0%	u	1.3µM*
COC(=O)[C@@]1(Cc2ccccc2)[C@H]2c3cc(C(=O)N(C)C)n(Cc4nc5ccccc5[nH]4)c3C[C@H]2CN1C(=O)c1ccccc1	x	x	x	12%	24%
Cc1nc2cnc(Oc3cccc(Cl)c3)nc2n(Cc2ccc(F)cc2)c1=O	x	x	0%[11.4 µM]	u	4µM*
O=C(CSc1nnnn1-c1cccc2ccccc12)N1CCOCC1	8*	>77	-2%	0%	5%
COC(=O)c1ccccc1NC(=O)C1CC(=O)N(c2ccc(F)cc2)C1 (stereo not given)	>57	>77	1%	u	25µM*
CSc1nc(N2CCOCC2)c2c(c1C#N)CCCCC2	>57	>77	-2%	u	25µM*
C[C@@H](CN1CCC(Cc2ccccc2)CC1)[C@H](O)c1ccc(O)cc1	x	x	2%	11%	0%
COC(=O)c1cccc(NC(=O)c2cc3sccc3n2C)c1	x	>77	u	u	13µM*
COc1cc(C)nc(Nc2nc(C)c(C(C)=O)s2)n1	>26	x	-2%[25.5 µM]	x	x
NC(=O)C[C@H](N)C(N)=O	x	x	2%[11.4 µM]	-9%[11.4 µM]	11%[11.4 µM]
CCCCNc1nc(C)nc2c1nc(-c1ccccc1)n2CC(C)(C)CN(C)C	x	x	x	u	32µM*
COc1ccc(C(c2nnnn2CC2CCCO2)N2CCN(c3cccc(C)c3C)CC2)cc1 (stereo not given)	>57	x	0%	u	7.9µM*
Cc1ccc(-n2ncc(C#N)c2/N=C/N2CCCCCC2)cc1	>57	>77	1%	u	32µM*
Cc1cccnc1Nc1nc(-c2ccc(O)cc2O)cs1	1.7*	u	16µM*	-11%	-26%
COc1ccccc1C(c1nnnn1Cc1ccccc1)N1CCN(c2nc3ccccc3s2)CC1 (stereo not given)	>57	x	3%	11%	19%
